In PubChem BioAssay (NCATS):
Results filed as inconclusive are left out. Where a call stands in place of a potency, no number is given. Values without a mark were called inactive. Activity calls are given as the source filed them. Calls follow the shape of the dose curve; as a rule, active = well fitted curve in the direction sought with a large enough effect; inconclusive = small, poorly fitted or top-dose-only effect, or another doubt; inactive = no such curve, though single readings can be large; an effect the other way counts as inactive or inconclusive.

What was measured:
[1] = target: Rap guanine nucleotide exchange factor 3 (Homo sapiens) (UniProt O95398); experiment: Confirmatory qHTS for antagonist of cAMP-regulated guanine nucleotide exchange factor 3 (EPAC1) (AID 1645880); also: nearly all actives have a fitted effect of over 55% in size; also: potency is read from the fitted curve at half-maximal effect
How it was run: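 Released BODIPY-GDP fluoresces less than Rap1-bound BODIPY-GDP; the signal is followed at 480/540 nm at 5-min intervals over 30 min, after 5 min at room temperature. Reactions contain 100 nM EPAC1, 250 nM RAP1B-BODIPY-GDP and 50 uM GDP; results are normalized to ATA and DMSO.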

[2] = target: Rap guanine nucleotide exchange factor 3 (Homo sapiens) (UniProt O95398); experiment: Confirmatory qHTS for agonist of cAMP-regulated guanine nucleotide exchange factor 3 (EPAC1) (AID 1645881);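 also: EPAC1 catalysed release of BODIPY-GDP from Rap1B seen as fluorescence loss; nearly all actives have a fitted effect of over 75% in size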
[3] = target: Rap guanine nucleotide exchange factor 4 (Homo sapiens) (UniProt Q8WZA2); experiment: Confirmatory qHTS for agonist of cAMP-regulated guanine nucleotide exchange factor 4 (EPAC2) (AID 1645884);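 also: nucleotide exchange releases bodipy-GDP from Rap1 and this lowers its fluorescence; nearly all actives have a fitted effect of over 65% in size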
[4] = target: Rap guanine nucleotide exchange factor 4 (Homo sapiens) (UniProt Q8WZA2); experiment: Confirmatory qHTS for antagonist of cAMP-regulated guanine nucleotide exchange factor 4 (EPAC2) (AID 1645885); also: nearly all actives have a fitted effect of over 25% in size
[5] = target: Rap guanine nucleotide exchange factor 3 (Homo sapiens) (UniProt O95398); experiment: Counterscreen qHTS for antagonist of cAMP-regulated guanine nucleotide exchange factor 3 (EPAC1) (AID 1645888)
How it was run: (§1)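 Measured: fluorescence of BODIPY-GDP bound to Rap1B, which falls as exchange proceeds. Conditions include 50 uM competing GDP, 5 and 30 min reads, and a later cAMP challenge for antagonist detection.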

[6] = target: Rap guanine nucleotide exchange factor 3 (Homo sapiens) (UniProt O95398); experiment: Counterscreen qHTS for agonist of cAMP-regulated guanine nucleotide exchange factor 3 (EPAC1) (AID 1645889); also: nearly all actives have a fitted effect of over 40% in size
How it was run: as §1

Chain of Rap guanine nucleotide exchange factor 3 (Homo sapiens) (O95398 whole entry, looked up): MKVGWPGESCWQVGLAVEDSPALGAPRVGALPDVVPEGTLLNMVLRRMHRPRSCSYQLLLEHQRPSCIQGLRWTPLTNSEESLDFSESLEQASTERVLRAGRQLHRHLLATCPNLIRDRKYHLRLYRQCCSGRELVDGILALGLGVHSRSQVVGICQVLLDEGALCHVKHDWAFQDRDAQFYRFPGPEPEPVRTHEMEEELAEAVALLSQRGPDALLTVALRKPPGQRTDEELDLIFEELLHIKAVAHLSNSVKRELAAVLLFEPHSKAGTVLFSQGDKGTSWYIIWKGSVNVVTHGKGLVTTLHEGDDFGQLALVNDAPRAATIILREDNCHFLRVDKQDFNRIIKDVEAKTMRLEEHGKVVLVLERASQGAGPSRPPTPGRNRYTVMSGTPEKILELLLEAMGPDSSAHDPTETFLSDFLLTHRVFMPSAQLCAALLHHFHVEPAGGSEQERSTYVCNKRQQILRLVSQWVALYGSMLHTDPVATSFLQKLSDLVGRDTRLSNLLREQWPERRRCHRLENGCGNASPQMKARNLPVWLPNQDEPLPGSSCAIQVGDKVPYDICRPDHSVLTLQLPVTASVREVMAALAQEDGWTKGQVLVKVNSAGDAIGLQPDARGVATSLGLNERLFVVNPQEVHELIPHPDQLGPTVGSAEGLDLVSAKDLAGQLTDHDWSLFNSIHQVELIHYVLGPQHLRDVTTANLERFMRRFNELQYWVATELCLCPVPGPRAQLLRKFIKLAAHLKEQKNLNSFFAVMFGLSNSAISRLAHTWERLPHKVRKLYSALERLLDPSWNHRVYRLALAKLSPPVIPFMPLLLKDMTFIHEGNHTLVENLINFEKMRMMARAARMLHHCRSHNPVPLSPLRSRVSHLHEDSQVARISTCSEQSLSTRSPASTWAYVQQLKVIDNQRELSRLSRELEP
Chain of Rap guanine nucleotide exchange factor 4 (Homo sapiens) (Q8WZA2 whole entry, looked up): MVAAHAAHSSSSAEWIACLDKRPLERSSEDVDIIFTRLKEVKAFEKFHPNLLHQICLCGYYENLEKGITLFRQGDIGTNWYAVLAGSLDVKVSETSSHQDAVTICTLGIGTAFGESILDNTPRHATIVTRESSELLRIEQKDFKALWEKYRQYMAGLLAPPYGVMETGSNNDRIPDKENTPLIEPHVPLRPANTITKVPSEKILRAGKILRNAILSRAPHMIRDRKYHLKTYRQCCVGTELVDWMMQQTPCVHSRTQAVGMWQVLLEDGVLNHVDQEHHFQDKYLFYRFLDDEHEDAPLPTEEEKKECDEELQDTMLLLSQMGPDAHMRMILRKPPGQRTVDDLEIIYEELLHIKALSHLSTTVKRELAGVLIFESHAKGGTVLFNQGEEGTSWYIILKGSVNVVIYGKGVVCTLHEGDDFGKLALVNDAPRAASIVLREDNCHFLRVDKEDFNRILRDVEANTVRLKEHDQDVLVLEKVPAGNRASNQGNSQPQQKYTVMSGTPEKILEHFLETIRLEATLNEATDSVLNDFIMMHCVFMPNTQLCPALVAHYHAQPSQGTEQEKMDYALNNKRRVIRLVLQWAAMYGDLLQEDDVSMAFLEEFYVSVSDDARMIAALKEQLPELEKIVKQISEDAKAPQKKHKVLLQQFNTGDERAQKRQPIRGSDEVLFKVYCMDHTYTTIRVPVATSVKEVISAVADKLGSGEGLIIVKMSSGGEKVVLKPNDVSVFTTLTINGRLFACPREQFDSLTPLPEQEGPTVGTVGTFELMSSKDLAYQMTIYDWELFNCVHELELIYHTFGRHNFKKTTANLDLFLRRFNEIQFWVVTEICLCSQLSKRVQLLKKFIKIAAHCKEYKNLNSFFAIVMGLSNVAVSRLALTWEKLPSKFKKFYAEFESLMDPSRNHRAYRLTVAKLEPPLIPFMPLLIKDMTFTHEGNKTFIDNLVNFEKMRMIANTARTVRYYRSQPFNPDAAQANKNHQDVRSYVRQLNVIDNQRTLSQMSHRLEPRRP

Structure (SMILES) | Potency [1] | Potency [2] | Potency [3] | Potency [4] | Potency [5] | Potency [6] | activation [3] | activity change, negative = inhibition [5] | activation [6]
COC(=O)c1scc(C#N)c1N/N=C(\C#N)S(=O)(=O)c1ccc(Cl)cc1 | 47.8 µM (active) | inactive | inactive | inactive | inactive | inactive | – | – | –
CC(=O)Nc1ccc(C=NNc2ccc(S(=O)(=O)Nc3ccccc3C(=O)O)cc2[N+](=O)[O-])cc1 | 28.2 µM (active) | inactive | – | inactive | – | – | 0.331% [at 17.1 µM, percent relative to cAMP agonist control] | 0.935% [at 30.8 µM] | 13.4% [at 30.8 µM]
Cc1cc(Br)c2c(c1)C(O)(N1CCCCC1C)C(=O)N2 (stereo unspecified) | inactive | inactive | – | inactive | – | – | 10.3% [at 17.1 µM, percent relative to cAMP agonist control] | -0.193% [at 30.8 µM] | 19.4% [at 30.8 µM]
CC1CCCCC1NC(=O)COC(=O)c1c2c(nc3ccccc13)/C(=C/c1ccco1)CC2 (stereo unspecified) | 75.7 µM (active) | inactive | inactive | inactive | inactive | inactive | – | – | –
O=C(CCC(=O)N1CCSc2ccccc21)NCc1cccc(Cl)c1 | inactive | inactive | – | inactive | – | – | 1.67% [at 17.1 µM, percent relative to cAMP agonist control] | 1.86% [at 30.8 µM] | 22.1% [at 30.8 µM]
O=C(CCC1CCCC1)Nc1ccc([N+](=O)[O-])cn1 | inactive | inactive | inactive | inactive | inactive | inactive | – | – | –
O=C(Nc1ccc(F)cc1F)C1CCN(c2ncccn2)CC1 | inactive | inactive | inactive | inactive | inactive | inactive | – | – | –
CCCCSc1nc2c(c(=O)n1CC)SC(C)C2 (stereo unspecified) | inactive | inactive | – | inactive | – | – | -4.2% [at 17.1 µM, percent relative to cAMP agonist control] | 2.79% [at 30.8 µM] | 5.23% [at 30.8 µM]
COc1ccc(/C=C(/NC(=O)c2ccccc2)C(=O)N/N=C/c2ccncc2)c(OC)c1 | inactive | inactive | – | inactive | – | – | 2.49% [at 17.1 µM, percent relative to cAMP agonist control] | 28.5% [at 30.8 µM] | 12.1% [at 30.8 µM]
CC1CCC2=NN(C(=O)c3ccco3)C(O)(C(F)(F)F)C2C1 (stereo unspecified) | inactive | inactive | – | inactive | – | – | 4.2% [at 17.1 µM, percent relative to cAMP agonist control] | -9.1% [at 30.8 µM] | -2.19% [at 30.8 µM]
COc1cc(O)cc(O)c1C(=O)/C=C/c1ccccc1 | 67.5 µM (active) | inactive | inactive | inactive | inactive | inactive | – | – | –
CC(=O)CCc1oc2ccc(C)cc2c1-c1ccc(C)o1 | inactive | inactive | – | inactive | – | – | 9.77% [at 17.1 µM, percent relative to cAMP agonist control] | -33.7% [at 30.8 µM] | 31.9% [at 30.8 µM]
CC(C)CCOc1ccc(C2(C)NC(=O)N(CN3CCOCC3)C2=O)cc1 (stereo unspecified) | inactive | inactive | inactive | inactive | inactive | inactive | – | – | –
CCCN1C(=O)c2cc(C(=O)Nc3ccccc3CC)ccc2C1O (stereo unspecified) | inactive | inactive | inactive | inactive | inactive | inactive | – | – | –
CN(C)c1ccc(C(O)c2cc3ccccc3s2)cc1 (stereo unspecified) | inactive | inactive | inactive | inactive | inactive | inactive | – | – | –
O=C(c1ccc(Cl)cc1)C(CN1CCCCC1)c1ccccc1 (stereo unspecified) | 37.9 µM (active) | inactive | inactive | inactive | inactive | inactive | – | – | –
